# Screening results deposited in PubChem BioAssay by The Scripps Research Institute Molecular Screening Center.
# SRC3 inh: human NCOA3 inhibition; hit rate 0.17% among 360,000; HEK293 GAL4-SRC3 luciferase reporter, luminescence; inhibition, % at 3.6 µM; Q9Y6Q9;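 active means inhibition above a per-campaign cutoff, the mean of all compounds plus 3 SD, cut at about 60% in these data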;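 further: 0% = DMSO-treated cells and 100% = gossypol-treated cells at 36 µM; higher means less SRC3-driven luciferase light from the GAL4 reporter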
# NCOA1 inh: human NCOA1 inhibition. AID 588354. Q15788. HEK293 GAL4-SRC1 luciferase reporter, luminescence. hit rate 0.12% among 360,000. inhibition, % at 3.6 µM;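 active means inhibition above the campaign mean plus 3 SD, with each screening campaign given its own cutoff, cut at about 60% in these data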;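 further: 0% = DMSO treated cells and 100% = gossypol at 36 µM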
# NR5A2 inv ag: suppresses constitutive activity of human LRH-1 | O00482 | HEK293T StAR-luciferase reporter, LRH-1 transfected, 24 h | inhibition, % at 3.6 µM | hit rate 0.13% among 360,000;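 active means inhibition above the mean inhibition of all tested compounds plus 3 SD, cut at about 73% in these data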;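 further: 0% = DMSO wells and 100% = reporter-only cells lacking LRH-1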
# NCOA2 inhibitor: inhibits human steroid receptor coactivator 2. Q15596. HEK293 GAL4-SRC2 luciferase reporter, luminescence. inhibition, % at 9 µM. hit rate 0.17% among 370,000;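 active means inhibition above the mean inhibition of all tested compounds plus 3 SD, set per campaign, cut at about 52% in these data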;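 further: 0% = DMSO treated cells and 100% = cells given Gossypol at 36 µM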
# COUP-TFII inh: NR2F2 (human) inhibition, primary screen; P24468; HEK293T NGFI-A luciferase reporter, luminescence; inhibition, % at 8.6 µM; hit rate 0.7% among 370,000; AID 686940;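 active means inhibition above a per-plate cutoff, mean inhibition of test wells between control levels plus 3 SD, cut at about 38% in these data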;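 further: cells cotransfected with COUP-TFII expression vector driving the NGFI-A reporter; 0% = median of COUP-TF2 test wells and 100% = reporter-only cells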
# Target sequence (P24468 whole entry, looked up): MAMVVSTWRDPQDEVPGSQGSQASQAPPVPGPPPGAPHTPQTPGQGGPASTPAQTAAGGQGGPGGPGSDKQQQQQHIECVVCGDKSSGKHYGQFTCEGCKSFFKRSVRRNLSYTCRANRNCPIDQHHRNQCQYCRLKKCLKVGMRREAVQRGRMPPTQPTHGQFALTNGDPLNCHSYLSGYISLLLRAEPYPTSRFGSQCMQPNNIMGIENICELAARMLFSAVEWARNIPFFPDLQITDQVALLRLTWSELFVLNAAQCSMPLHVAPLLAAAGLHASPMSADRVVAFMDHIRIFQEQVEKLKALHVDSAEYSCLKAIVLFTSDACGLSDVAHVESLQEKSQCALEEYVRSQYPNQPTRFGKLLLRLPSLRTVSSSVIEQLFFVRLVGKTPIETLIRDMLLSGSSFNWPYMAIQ
# GalR3 antag: antagonists of human GalR3; inhibition, % at 3 µM; HEK293 GalR3-CNG cAMP membrane potential fluorescence; galR3 body fused to GalR1 C-terminus; AID 651719; hit rate 0.44% among 360,000; O60755;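 active means inhibition above the screen-wide average plus 3 SD, cut at about 13% in these data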;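 further: forskolin and galanin both at EC90 stimulate the cells; cAMP rise reported by CNG channel membrane potential dye signal; 0% = forskolin plus galanin with DMSO and 100% = forskolin alone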
# VP16 Luc counter: counter-screen for COUP-TFII antagonists: inhibitors of VP16; AID 687007; hit rate 25% among 2,500; HEK293 Gal4-VP16 luciferase reporter, luminescence; inhibition, % at 8.5 µM; shares compounds with COUP-TFII inh; in the data active means inhibition above about 13%
# COUP-TFII conf: COUP-TFII (NR2F2) inhibition, confirmation assay. shares compounds with COUP-TFII inh. HEK293 NGFI-A luciferase reporter, luminescence. inhibition, % at 8.5 µM. hit rate 45% among 2,500. AID 687008;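 active means mean inhibition over three repeats above a set limit taken from the earlier primary screen, cut at about 38% in these data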;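 further: 100% = cells given the luciferase reporter alone without the COUP-TF2 vector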
# * marks the source's active call; other numbers are inactive results; . = no result shown; ! = not active in a repeat. The list is not random: actives were taken first. Their share in the collection is about 1.1%.
SMILES,SRC3 inh,NCOA1 inh,NR5A2 inv ag,NCOA2 inhibitor,COUP-TFII inh,GalR3 antag,VP16 Luc counter,COUP-TFII conf
CCC1CCCCN1C(=O)n1ncc(C(O)(c2ccccc2)c2ccccc2)n1 (stereo not drawn),.,.,.,.,50*,.,-4,43*!
COC(=O)[C@]12C[C@H](CC(=O)NCCCN3CCCC3=O)C(=O)N(CCc3ccc(OC)c(OC)c3)C1=C[C@H](C1CCCC1)O[C@@H]2C,.,.,.,0,-11,.,.,.
CN(C)NC1=CC(=[N+]2CCCC2)CC(C)(C)C1,24,-2,6,-4,-14,-4,.,.
CC(C)N1C/C(=C/c2ccsc2)C(=O)/C(=C/c2ccsc2)C1,11,12,9,-49,47*,-1,38*,68*
O=C(Nc1ccc2ccccc2c1)NC1CCCCN(Cc2ccc(Cl)cc2)C1=O (stereo not drawn),.,.,.,0,-13,.,.,.
CC(=O)c1c(C)oc2ccc(N(C(C)=O)S(=O)(=O)c3ccc(F)cc3C)cc12,16,-3,5,7,8,-1,.,.
Cc1ccccc1C(=O)N1CCN(c2ccc(NC(=O)c3ccc4c(c3)OCCO4)cc2)CC1,40,35,35,41,68*,0,10,58*
Cc1ccc2cccc(S(=O)(=O)N3CCCc4ccccc43)c2n1,13,-5,-5,16,39*,-8,-2,14
CCNC(=O)N(C)[C@H]1C[C@H]2c3[nH]c4cccc(-c5ccc6c(c5)OCO6)c4c3CCN2C[C@H]1[C@H](C)O,.,.,.,0,1,.,.,.
COc1ccc(-c2cc3nc(NCc4ccc(N(C)C)cc4)n(C)c(=O)c3s2)cc1OC,7,12,17,-10,39*,-6,-21,56*
C#CCN1CC(N(C)CCOC(=O)c2cccs2)CS1(=O)=O (stereo not drawn),.,.,.,-60,-30,.,.,.
O=C1C=CC2C3C(=O)N(c4ccccc4)C(=O)C3C1N2Cc1ccccc1 (stereo not drawn),13,22,24,75*,60*,7,17*,5
COCCOC1CCN(C(=O)c2cc(COc3ccc(-n4cncn4)cc3)on2)CC1,13,-9,7,5,3,-3,.,.
O=C(Nc1ccc(Oc2ccccc2)cc1)c1csc([C@@H]2O[C@H](CO)[C@@H](O)[C@H]2O)n1,-15,33,37,28,66*,4,7,51*
COc1cc(CCC(=O)Nc2ccc(C)c(S(=O)(=O)N3CCCCCC3)c2)cc(OC)c1OC,13,0,28,29,54*,-5,1,25
O=C(C[n+]1ccccc1)c1ccc(-c2ccccc2)cc1,7,-16,2,-2,-5,-4,.,.
Cc1ccc(CN2CCCCC(NC(=O)c3ccc(F)cc3)C2=O)cc1 (stereo not drawn),.,.,.,-2,-1,.,.,.
Cc1cnc(NC(=O)c2ccc3c(c2)OCCO3)s1,22,8,8,67*,46*,-8,-5,20
Cc1nn(CCc2n[nH]c(=S)n2-c2cccc(Cl)c2)c(C)c1[N+](=O)[O-],0,6,-22,13,-1,-5,.,.
CCNS(=O)(=O)c1ccc(CCC(=O)N2CCN(c3ccccc3)CC2)cc1,10,5,0,29,43*,-6,9,4
O=C(c1ccco1)N1CCCC(c2nc(-c3ccc(S(=O)(=O)NCc4ccccc4)cc3)no2)C1 (stereo not drawn),8,-7,16,21,51*,-9,-4,21
Cc1cc(N2CCC[C@@H]2C)nc2ccccc12,.,.,.,.,-10,.,.,.
CC(=O)c1ccc(OCC(=O)Nc2cccc(S(=O)(=O)N3CCCC3)c2)cc1,30,4,10,21,43*,-7,-8,13
COc1cc2c(cc1OC)C(c1ccc(-c3cc(Cl)ccc3Cl)o1)=NCC2,-8,8,8,.,.,.,.,.
Cn1nc(C(C)(C)C)cc1C(=O)N1CCCCC1c1cc(C(=O)Nc2ccccc2Cl)no1 (stereo not drawn),10,7,13,43,48*,-5,0,17
SMILES,SRC3 inh,NCOA1 inh,NR5A2 inv ag,NCOA2 inhibitor,COUP-TFII inh,GalR3 antag,VP16 Luc counter,COUP-TFII conf
CCC(C)Nc1nc(-c2ccccn2)nc2ccccc12 (stereo not drawn),64*,19,81*,18,38*,-2,-12,3
CC(C)(C)n1ncc2c(=O)n(CC(=O)OCc3ccccc3)cnc21,60,42,10,33,61*,-4,59*,80*
Cc1cccc(NC(=O)CN2CCN(C(=O)CNC(=O)c3ccc(-c4ccccc4)cc3)CC2)c1C,-3,16,-8,-2,55*,-6,-8,16
CCCCCCCCn1ccc(=N)cc1,25,9,11,19,42*,-4,-5,30
Cc1nn(Cc2c(Cl)cccc2Cl)c(C)c1NC(=O)c1cc(C(C)C)on1,-95,-3,-9,-9,-59,.,.,.
Cc1c(C=O)c2ccccc2n1CCOc1ccccc1F,8,-17,3,13,45*,-13,-6,23
COc1cccc(OC)c1NC(=O)Cc1nn(C)c(=O)c2ccccc12,14,12,1,-22,24,3,.,.
CCc1c(C)nc2ncnn2c1NCCc1ccccc1,0,14,6,-17,24,-5,.,.
COC(=O)C1=C(C(=O)OC)[C@@]2([C@@H](Cc3ccc(C)cc3)Nc3ccccc3)C=C[C@@H]1O2,.,.,.,.,81*,.,31*,28
O=C(CCS(=O)(=O)c1ccccc1)Nc1ccc(F)cc1F,.,.,.,4,-4,.,.,.
O=Cc1s/c(=N\S(=O)(=O)c2ccccc2)n(CCCCl)c1Cl,-6,-22,-2,-9,60*,-6,62*,46*
C=CCN(Cc1ccc(OC)cc1OC)C(C#Cc1ccccc1)c1ccccc1 (stereo not drawn),.,.,.,.,10,.,.,.
Cc1ccc(C(=O)Sc2cccccc2=O)cc1,75*,1,61,94*,49*,-10,89*,92*
CC1CCN(c2ccc(C(=O)O)cc2NS(=O)(=O)c2ccc(C(C)(C)C)cc2)CC1,.,.,.,13,-11,.,.,.
O=C(Nc1ccc(Br)cc1)O[C@@H]1CC[C@@]23CCCN2C(=O)CCC[C@H]3C1,.,.,.,.,7,.,.,.
Cc1cc(N2CCCC2)ccc1NC(=O)COc1cccc(C(F)(F)F)c1,21,23,24,18,40*,-4,6,35
CN(C)S(=O)(=O)c1ccc(NC(=O)Cc2ccc(S(=O)(=O)N3CCOCC3)s2)cc1,11,-18,2,-1,3,5,.,.
Nc1ncnc2nc(SCc3ccc(Cl)cc3Cl)[nH]c12,-9,-41,6,-6,0,0,.,.
